Laboratory results taken from PubChem BioAssay (NCI).
This is part of a sample that, as a whole, favours compounds with a hit. Of some 83,000 tested, about 20% had one in any assay.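 Testing used 96-well plates and a 48-hour single-concentration exposure. Example: -40 means 40% of the starting cells died.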 A number with no mark means an inactive call. The source made the active and inactive calls. The calls were made as follows: active = growth percent below 10; inactive = the rest.

Tests used:
Assay in all cases: NCI-60 one-dose screen, 48 h (100 = growth as untreated, 0 = no growth, -100 = all killed)
Details in all cases: 10 µM unless noted
[1] = tested on: HCT-15 colon
[2] = tested on: HT29 colon
[3] = tested on: SNB-75 CNS
[4] = tested on: SNB-19 CNS
[5] = tested on: U251 CNS
[6] = tested on: PC-3 prostate
[7] = tested on: SK-MEL-5 melanoma
[8] = tested on: UACC-62 melanoma
[9] = tested on: LOX IMVI melanoma
[10] = tested on: SK-MEL-28 melanoma
[11] = tested on: SK-MEL-2 melanoma
[12] = tested on: EKVX NSCLC
[13] = tested on: SN12C renal
[14] = tested on: UO-31 renal
[15] = tested on: TK-10 renal
[16] = tested on: ACHN renal
[17] = tested on: CAKI-1 renal
[18] = tested on: A498 renal
[19] = tested on: CCRF-CEM leukemia
[20] = tested on: MOLT-4 leukemia

SMILES | growth [1] | growth [2] | growth [3] [%] | growth [4] [%] | growth [5] | growth [6] [%] | growth [7] | growth [8] [%] | growth [9] | growth [10] | growth [11] | growth [12] | growth [13] | growth [14] | growth [15] | growth [16] [%] | growth [17] | growth [18] [%] | growth [19] | growth [20]
CCN(CC)CC(O)CNc1c2ccc(Cl)cc2nc2ccc(OC)cc12 (stereo not given) | -6.56% (active) | -4.13% (active) | 58.4 | 57.3 | -28.3% (active) | 16.6 | -92.5% (active) | 64.8 | -64.2% (active) | -96.6% (active) | -63.4% (active) | 7.93% (active) | 4.08% (active) | -19.3% (active) | -21.8% (active) | 12.1 | -63.6% (active) | 43.6 | 0.913% (active) | 4.43% (active)
C/C(Cc1ccc(Cl)cc1)=C(/c1ccc(Cl)cc1)c1ccc(OCCN(C)C)cc1 | 2.19% (active) | 8.12% (active) | 68.7 | 69.4 | 38.2% | 58.1 | 67.5% | 82 | -88% (active) | 84.4% | 109% | 81.8% | 47.9% | 65% | 82.9% | 82.8 | 54.6% | 80.8 | 39.5% | 31.7%
O=C1c2ccccc2C2(c3ccc(O)cc3)c3ccccc3Oc3cccc1c32 (stereo not given) | 25.9% | 7.07% (active) | 42.2 | 35.6 | 15.5% | 21.6 | 16.9% | 30.8 | 28.3% | 51.9% | 25.4% | 45.7% | 37.5% | 45.7% | 84.3% | 43.4 | 45.9% | 47.1 | 14.8% | 24.8%
C[C@H]1[C@H]2C3=CC[C@@H]4[C@@]5(C)C/C(=C/c6ccncc6)C(=O)C(C)(C)[C@@H]5CC[C@@]4(C)[C@]3(C)CC[C@@]2(C(=O)N2CCN(C)CC2)CC[C@@H]1C | 66% | 46.9% | 76.3 | 78.2 | 68.8% | 33.9 | 87.7% | 80.2 | 84.3% | 101% | 96.3% | 78.3% | 78.9% | 62.4% | 86.1% | 91 | 75.1% | 93.9 | 64.7% | 52.1%
c1ccc2[nH]c(SSc3nc4ncncc4[nH]3)nc2c1 | 26.9% | 29.5% | 45.5 | 84.4 | 54% | 42.9 | 28.1% | 12.7 | 4.64% (active) | 86% | 57.2% | 67.5% | 42.3% | 31.6% | 30% | 32.2 | -46.4% (active) | 61.7 | 24.7% | 26%
O[C@H]1CO[C@H]2[C@@H]1OC[C@@H]2Oc1ccc(Nc2nc(Nc3ccc(F)c(Cl)c3)ncc2F)cc1Cl | 90.8% | 111% | 74.7 | 103 | 108% | 102 | -90.5% (active) | 89.4 | 103% | 99.7% | 113% | 92.2% | 97% | 88% | 105% | 105 | 93.5% | 94.4 | 103% | 103%
COc1cc(/C=C/C(=O)c2cccc(-n3cc(-c4ccc(Cl)cc4)[nH]c3=O)c2)cc(OC)c1OC | 40.3% | -12% (active) | 84.9 | 75.5 | 30.9% | 47.7 | 58.2% | 72.4 | -47.4% (active) | 86.5% | 34.1% | 64.7% | 56.3% | 52.2% | 91.7% | 67.5 | 65.6% | 110 | 4.15% (active) | 26.8%
C[N+](C)(C)CCOC(OCC[N+](C)(C)C)(c1ccccc1)c1ccccc1 | 104% | 104% | 87.3 | 93.9 | 104% | 92.7 | 110% | 99.3 | 98.6% | 104% | 99.4% | 111% | 99.9% | 89.1% | 109% | 97.6 | 101% | 113 | 105% | 102%
Clc1ccc(/C=N\N=c2\scc(-c3ccc(Cl)cc3)n2/N=C/c2ccc(Cl)cc2)cc1 | 111% | 76.5% | 91.6 | 90 | 97.6% | 102 | 106% | 98.7 | 109% | 106% | 91.4% | 109% | 102% | 95.7% | 92.5% | 106 | 107% | 92.1 | 97% | 91.7%
O=C(/C=C/c1ccccc1)c1ccc2ccccc2c1 | 48.5% | 54.7% | 107 | 99.3 | 93.2% | 90.1 | 92% | 92.6 | 89.3% | 108% | 98.4% | 86.7% | 99.7% | 73.9% | 44.4% | 16.2 | 83.9% | 93.5 | 23% | 74.5%
Oc1ccccc1-c1nc2ccccn2c1NCCN1CCOCC1 | 99.4% | 93.8% | 80.2 | 99.7 | 97% | 87.4 | 98.7% | 95.3 | 94.4% | 94.4% | 106% | 102% | 97.1% | 89.9% | 94.8% | 95.3 | 86.9% | 89.5 | 94.3% | 97.5%
CCCCNC(=O)c1cc(NCc2cc(O)ccc2O)ccc1O | 84.6% | 80.8% | 66.6 | 106 | 98.6% | 74.4 | 98.4% | 93.8 | 91.3% | 105% | 93.6% | 95% | 89.7% | 57% | 101% | 89.4 | 87.3% | 88.9 | 8.3% (active) | 61.5%
COc1cc2c(O)n(CCCn3ccnc3)c3c4cnc5cccc(c(=O)c3c2cc1OC)c54 | 95.2% | 33.8% | 52 | 33.8 | 14% | 28.2 | 24.9% | 15 | 3.76% (active) | 79.6% | 71% | 49.6% | 19.2% | 64.7% | 92.7% | 27.2 | 66.4% | 21.5 | 11% | 4.13% (active)
CCc1nc2ccccc2[nH]1 | 108% | 108% | 91.1 | 98.3 | 106% | 101 | 110% | 98.9 | 107% | 105% | 127% | 112% | 95.6% | 80.1% | 118% | 108 | 109% | 96.1 | 98.8% | 97.5%
CS(=O)(=O)c1ccc(-c2nc3cc(Cl)ccc3n2CC(=O)N/N=C/c2ccc(Cl)cc2)cc1 | 72.6% | 36.2% | 42.1 | 51.3 | 30.5% | 45.5 | 23.1% | 56.2 | 30.7% | 43.6% | 44.3% | 72.1% | 69.3% | 77.8% | 81.7% | 61.5 | 71.3% | 68.4 | 19.9% | 12.6%
